The values that follow come from PubChem BioAssay (NCI).

Among the test systems are NCI-H23 lung; NCI-H226 lung; NCI-H322M lung; HOP-62 NSCLC; NCI-H460 lung; HOP-92 NSCLC; NCI-H522 lung; 786-0 renal; COLO 205 colon; DU-145 prostate; K-562 leukemia; MALME-3M melanoma; MDA-MB-231 breast; RXF 393 renal; SF-268 CNS; SF-539 CNS; UACC-257 melanoma; M14 melanoma; A549/ATCC NSCLC; SF-295 CNS.
Test in all cases: NCI-60 one-dose screen, 48 h (100 = growth as untreated, 0 = no growth, -100 = all killed)
What all share (settings): 10 µM unless noted

Compounds without any hit were thinned out: in the full panel of roughly 83,000, 20% have a hit.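 A percent growth of 40 corresponds to 60% growth inhibition; 0 means no net growth; -100 means all cells died. Active threshold: below 10.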 Unmarked numbers belong to inactive results. The source made the active and inactive calls.

Consider `Nc1cc2c([nH]c[n+]2CC#CCCl)c(SCC#CCCl)n1`, for which the growth in the assay with NCI-H23 lung is -72.2% (active); in the assay on NCI-H226 lung, -42.5% (active); with NCI-H322M lung it was -66.6% (active); in the assay on HOP-62 NSCLC, -62.8% (active); with NCI-H460 lung, -7.39% (active); with HOP-92 NSCLC, -39.7% (active). Besides, the growth in the assay on NCI-H522 lung was -90.7% (active); in the assay with 786-0 renal, -86.5% (active); in the assay with COLO 205 colon, -48.5% (active); in the assay on DU-145 prostate, -5.81% (active); in the assay with K-562 leukemia it was 5.47% (active); with MALME-3M melanoma it was -46.4% (active). In addition, the growth in the assay with MDA-MB-231 breast was -50.2% (active); in the assay with RXF 393 renal, -90.5% (active); with SF-268 CNS, -9.39% (active); with SF-539 CNS it was -75.3% (active); in the assay with UACC-257 melanoma, -59.5% (active); in the assay on M14 melanoma it was -90.9% (active).
In the case of `COc1ccc(C2=Nn3c(nnc3-n3nc(C)cc3C)SC2)cc1`, the growth in the assay with NCI-H23 lung is 30.2%; in the assay on NCI-H226 lung, 57.4%; in the assay on NCI-H322M lung, 44.6%; with HOP-62 NSCLC, 29.7%; with HOP-92 NSCLC, 11.2%; with NCI-H522 lung, -9.16% (active). Besides, the growth was 10.2% in the assay with A549/ATCC NSCLC; 17.7% in the assay on 786-0 renal; -42.5% (active) in the assay with COLO 205 colon; -15.9% (active) in the assay on DU-145 prostate; 4.47% (active) with K-562 leukemia; 49.9% with MALME-3M melanoma. Also, the growth in the assay on MDA-MB-231 breast is -7.82% (active); in the assay on RXF 393 renal, 4.22% (active); with SF-268 CNS it was 29.9%; in the assay on SF-539 CNS it was 1.51% (active); with UACC-257 melanoma it was 64.7%; in the assay with M14 melanoma, 10%.
With `CCCCN(CCCC)c1ccc(C(=N)c2ccc(N(CCCC)CCCC)cc2)cc1`, the growth was -77% (active) in the assay on NCI-H23 lung; -90.7% (active) in the assay on NCI-H226 lung; 11.9% in the assay with NCI-H322M lung; -96.8% (active) in the assay on HOP-62 NSCLC; -83% (active) in the assay with HOP-92 NSCLC; -87% (active) in the assay on NCI-H522 lung. In addition, the growth is -86.6% (active) with A549/ATCC NSCLC; -91.2% (active) in the assay with 786-0 renal; -96.2% (active) in the assay with COLO 205 colon; -98.6% (active) with DU-145 prostate; -64.5% (active) in the assay on MALME-3M melanoma; -90.3% (active) with MDA-MB-231 breast. Moreover, the growth in the assay with RXF 393 renal was -94.8% (active); in the assay on SF-268 CNS it was -95.9% (active); with SF-295 CNS, -83.5% (active); in the assay with SF-539 CNS, -91.3% (active); in the assay on UACC-257 melanoma, -81.1% (active); in the assay on M14 melanoma it was -90.3% (active).
`Cc1ccc(C(=O)C2=Cc3cc4ccccc4n3Cc3cnnn32)cc1`: the growth in the assay with NCI-H23 lung is 100%; in the assay on NCI-H226 lung it was 98.1%; with NCI-H322M lung, 95.9%; with HOP-62 NSCLC, 87.4%; in the assay with HOP-92 NSCLC it was 86%; with NCI-H522 lung it was 64.5%. Further, the growth is 94.6% in the assay on 786-0 renal; 111% in the assay on COLO 205 colon; 113% with DU-145 prostate; 75.1% with K-562 leukemia; 116% with MALME-3M melanoma; 95.5% in the assay with MDA-MB-231 breast. Moreover, the growth in the assay with RXF 393 renal was 95.3%; in the assay with SF-268 CNS, 101%; in the assay with SF-295 CNS, 114%; in the assay with SF-539 CNS, 111%; in the assay with UACC-257 melanoma, 98.8%; in the assay with M14 melanoma, 115%.
Regarding `CC(C)CSc1nc(NN)c(C#N)c(-c2ccccc2)n1`, the growth with NCI-H23 lung was 99.7%; in the assay with NCI-H226 lung it was 89.1%; with NCI-H322M lung, 89.5%; in the assay on HOP-62 NSCLC it was 94.1%; in the assay on HOP-92 NSCLC, 108%; in the assay with NCI-H522 lung, 88.2%. The growth in the assay on A549/ATCC NSCLC is 105%; in the assay on 786-0 renal, 98.4%; with COLO 205 colon, 111%; in the assay with DU-145 prostate it was 103%; with K-562 leukemia, 94.5%; in the assay with MALME-3M melanoma, 118%. Moreover, the growth in the assay on MDA-MB-231 breast is 107%; in the assay on RXF 393 renal, 90.1%; with SF-268 CNS, 84.6%; in the assay on SF-295 CNS, 88.1%; with SF-539 CNS, 94.5%; in the assay on UACC-257 melanoma it was 110%. Further, the growth in the assay with M14 melanoma was 107%.
`COc1cc(-c2nn(-c3cccc(NC(=O)Nc4ccc(Cl)c(C(F)(F)F)c4)c3)cc2-c2ccncc2)ccc1Cl`: the growth with NCI-H23 lung is 5.69% (active); with NCI-H226 lung, 12.1%; in the assay on NCI-H322M lung, 32.3%; in the assay with HOP-62 NSCLC, 5.4% (active); in the assay with HOP-92 NSCLC, -37.5% (active); with NCI-H522 lung, -13.9% (active). Besides, the growth in the assay with A549/ATCC NSCLC is -10.4% (active); in the assay on 786-0 renal, 15.1%; in the assay on COLO 205 colon it was -91.6% (active); with DU-145 prostate, 20.3%; with K-562 leukemia it was 3.8% (active); in the assay with MALME-3M melanoma, -14.9% (active). Also, the growth in the assay with MDA-MB-231 breast is -52.4% (active); with RXF 393 renal, -27.8% (active); in the assay with SF-268 CNS, 13.8%; in the assay with SF-539 CNS it was 6.56% (active); in the assay on UACC-257 melanoma, -37.6% (active); in the assay on M14 melanoma it was -11.6% (active).
For `O=C1CCCCC1(c1ccccc1)c1ccccc1`, the growth with NCI-H23 lung was 98.8%; in the assay on NCI-H226 lung, 99.8%; in the assay with NCI-H322M lung it was 111%; with HOP-62 NSCLC, 103%; with HOP-92 NSCLC, 89.3%; with NCI-H522 lung it was 99%. Also, the growth in the assay with A549/ATCC NSCLC is 110%; in the assay with 786-0 renal it was 109%; with COLO 205 colon, 109%; in the assay on MDA-MB-231 breast, 101%; in the assay with RXF 393 renal, 93.8%; in the assay with SF-268 CNS it was 98.2%. In addition, the growth was 97% in the assay on SF-295 CNS, 94% in the assay on SF-539 CNS, 106% in the assay with UACC-257 melanoma and 99% in the assay with M14 melanoma.
Turning to `Cn1cnc2c(N3CCN(C(=O)OCc4ccc5c(Cl)cc(Cl)c(O)c5n4)CC3)nc(Cl)nc21`, the growth was 86.4% in the assay on NCI-H23 lung; 72.9% in the assay on NCI-H226 lung; 70.2% with NCI-H322M lung; 53.7% in the assay on HOP-62 NSCLC; 70.7% with HOP-92 NSCLC; 80.3% in the assay with NCI-H522 lung. In addition, the growth in the assay on A549/ATCC NSCLC was 51.2%; in the assay with 786-0 renal, 92.1%; in the assay on COLO 205 colon it was 109%; with DU-145 prostate it was 61.1%; in the assay with K-562 leukemia it was 44.9%; in the assay on MALME-3M melanoma it was 85.2%. Also, the growth in the assay with MDA-MB-231 breast is 83%; with RXF 393 renal it was 74.4%; in the assay with SF-268 CNS, 59.5%; in the assay on SF-295 CNS, 38.7%; in the assay on SF-539 CNS it was 82.7%; with UACC-257 melanoma it was 89.6%. Further, the growth in the assay with M14 melanoma is 66.1%.
As to `Cc1cc(N/N=C/c2nc(-c3ccc(Br)cc3)oc2C)c2cc(Br)ccc2n1`, the growth in the assay with NCI-H23 lung was 103%; in the assay with NCI-H226 lung, 113%; in the assay with NCI-H322M lung, 82.8%; in the assay on NCI-H460 lung, -13.1% (active); with HOP-92 NSCLC, 78.8%; in the assay with NCI-H522 lung it was 48%. The growth in the assay on A549/ATCC NSCLC is 32.8%; in the assay on 786-0 renal it was 29.2%; in the assay on COLO 205 colon it was 99.7%; in the assay with DU-145 prostate, 34.6%; in the assay with K-562 leukemia, -29.2% (active); in the assay on MALME-3M melanoma, 17.4%. Further, the growth in the assay with MDA-MB-231 breast was 55.9%; in the assay with RXF 393 renal, 92.8%; in the assay with SF-268 CNS, 75.1%; with SF-295 CNS, 96.7%; in the assay on SF-539 CNS, 89%; in the assay on UACC-257 melanoma it was 95.8%. Moreover, the growth with M14 melanoma is 57.5%.
